Shown are actives, neighbours in structure and some others; about 7.3% of the full set was active somewhere.
Rab9 promoter act – activates the Rab9 promoter | Huh7 Rab9 promoter-luciferase reporter, luminescence, 24 h | Potency, µM (top dose mostly 9.22 µM), for the others: at the highest dose activation, negative = inhibition, most hits filed as activators | actives 2.8% (n = 320,000); also: % of control where 0% means no effect; nearly all actives have a fitted effect of over 60% in size
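Promoter activation is measured as luciferase luminescence in Huh7 cells stably transfected with a Rab9 promoter–luciferase construct, following 24 h compound exposure at 37 °C and 10 min reagent incubation at ambient temperature.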
NPC1 prom act – activates the NPC1 promoter. Huh7 NPC1 promoter luciferase reporter, 24 h. actives 2.4% (n = 320,000). Potency, µM (doses to about 9.22 µM), for the others: top-dose activation, actives largely listed as activators; also: % of control where 0% means no effect; nearly all actives have a fitted effect of over 60% in size
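Cells: Huh7 expressing luciferase under the NPC1 promoter, 1500/well. Seeded 2 h, compound added, incubated 24 h at 37 °C. Luciferase reagent, 10 min ambient, then luminescence.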
FLuc counter – inhibits or activates purified firefly luciferase, miR-21 counter-screen; P08659; purified FLuc, Km substrates, luminescence inhibition; Potency, µM (series often up to 57.5 µM), for inactives: at the top dose activity change, negative = inhibition, most hits filed as inhibitors; actives 6.9% (n = 360,000); AID 588342;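 also: plate controls were vehicle for no effect and reference inhibitor for full effect; nearly all actives have a fitted effect of over 55% in size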
Target sequence (P08659 whole entry, looked up): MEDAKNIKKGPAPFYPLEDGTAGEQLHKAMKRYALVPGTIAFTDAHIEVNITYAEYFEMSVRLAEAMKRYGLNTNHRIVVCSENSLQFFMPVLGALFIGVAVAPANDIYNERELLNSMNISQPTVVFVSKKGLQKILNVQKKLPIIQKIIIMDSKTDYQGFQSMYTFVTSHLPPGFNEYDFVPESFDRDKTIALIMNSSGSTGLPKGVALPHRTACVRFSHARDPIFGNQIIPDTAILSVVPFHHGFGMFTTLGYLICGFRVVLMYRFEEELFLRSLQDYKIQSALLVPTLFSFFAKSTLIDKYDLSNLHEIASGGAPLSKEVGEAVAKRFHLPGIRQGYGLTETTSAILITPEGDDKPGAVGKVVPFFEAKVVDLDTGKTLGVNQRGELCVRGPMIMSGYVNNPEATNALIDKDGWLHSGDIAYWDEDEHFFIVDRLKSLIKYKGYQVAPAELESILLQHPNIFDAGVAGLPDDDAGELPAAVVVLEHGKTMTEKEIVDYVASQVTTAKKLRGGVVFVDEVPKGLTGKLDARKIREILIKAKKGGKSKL
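Purified P. pyralis luciferase (10nM final) with 10uM D-luciferin and 10uM ATP (Km levels) in 50mM Tris acetate pH 7.5, 10mM Mg acetate, 0.01% Tween-20, 0.05% BSA; qHTS 6-point titration, ~60 µM downward; luminescence read.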
SMN2 splice up – SMN2 splice variant enhancement; HEK293 SMN2-luciferase splicing reporter, luminescence, 30-36 h; Potency, µM (top dose mostly 46.1 µM), without a hit: at the top dose activity change, positive = activation, most hits filed as activators; actives 2.8% (n = 210,000); AID 1458; also: % of control where 0% means no effect; nearly all actives have a fitted effect of over 55% in size
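HEK293 cells carry an SMN2 […]–luciferase reporter in which exon 7 inclusion puts luciferase in frame. Cells were plated 10-12 h before compound addition, then incubated 30-36 h at 37C. ONE-Glo luminescence was read; sodium butyrate at 4.5 mM final served as control.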
ELG1 genotoxic – induces genotoxicity in HEK293T cells with luciferase-tagged ELG1. HEK293T ELG1-luciferase reporter, luminescence, 16 h. Potency, µM (highest dose often 46 µM), for the others: top-dose activity change, positive = activation, hits mostly activators. actives 1.3% (n = 330,000); also: % of control where 0% means no effect; nearly all actives have a fitted effect of over 60% in size
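HEK293T cells expressing luciferase-tagged ELG1 were treated with compound or DMSO for 16 hr at 37°C. Luciferase activity was then read after 30 min with ONE-Glo at room temperature; rising signal flags genetic stress.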
Luc counter – counter-screen: inhibitors of Kinase-Glo firefly luciferase; actives 0.28% (n = 200,000); Kinase-Glo luciferase, ATP luminescence, 8 min; Potency, µM (highest dose often 38.3 µM), without a hit: top-dose activity change, negative = inhibition, hits mostly inhibitors; also: % is scaled to controls: 0 for no effect and ±100 for the full control effect; nearly all actives have a fitted effect of over 60% in size
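Luminescence was the read-out, taken after 8-minute incubation at ambient temperature. Luciferase turned over luciferin with 10 uM ATP in imidazole pH 7.2 buffer containing KCl, MgCl2, Tween 20 and BSA.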
The depositor's hits bear a star; ? = inconclusive; / = no result shown; [ ] = remark or other dose. Calls follow the shape of the dose curve; as a rule, active = well fitted curve in the direction sought with a large enough effect; inconclusive = small, poorly fitted or top-dose-only effect, or another doubt; inactive = no such curve, though single readings can be large; an effect the other way counts as inactive or inconclusive. Potency is read from the fitted curve at half-maximal effect.

SMILES	Rab9 promoter act	NPC1 prom act	FLuc counter	SMN2 splice up	ELG1 genotoxic	Luc counter
Cc1ccc(S(=O)(=O)CCC(=O)Nc2ccc3nc(C)sc3c2)cc1	-4.0%	-3.7%	4.8%	-23.5%	-1.0%	3.6%
CCOC(=O)c1sc(NC(=S)NC(=O)c2ccccc2)nc1C	-0.6%	-4.1%	?	?	?	-2.0%
COC(=O)c1nn(-c2ccc3c(c2)CCN3C(C)=O)cc1O	3.16µM*	0.501µM*	0.536µM*	?	?	11.2µM*
COc1ccc(-c2nnc(-c3ccc(N)cc3)o2)cc1	?	?	3.38µM*	12.6µM*	7.31µM*	-3.7%
O=C(Nc1ccc2c(c1)CCC2)c1cc(F)cc(F)c1	1.41µM*	2.51µM*	3.01µM*	/	?	/
O=C(NCc1ccco1)/C(=C\c1cccs1)NC(=O)c1ccsc1	-8.8%	0.6%	2.0%	10.2%	0.5%	-3.6%
COc1ccc(C)cc1NC(=O)NC1CCCc2ccccc21 (stereo not given)	3.6%	-3.5%	2.5%	/	-4.3%	/
CC1CC(C)(C)NC(=S)N1CCCC(=O)Nc1ccc2c(c1)OCCO2 (stereo not given)	?	0.1%	26.9µM*	19.2%	?	-2.6%
COc1cc(S(=O)(=O)N2CCOCC2)ccc1F	4.5%	2.1%	3.0%	-4.6%	-2.4%	-0.2%
CC(NC(=O)c1cc2c(s1)CCCC2)C(C)(C)C (stereo not given)	-5.8%	7.9%	-19.8%	-21.8%	10.0%	-3.5%
CCNC(=S)Nc1cccc(S(=O)(=O)NC2=NCCC2)c1	-4.1%	-0.2%	-1.1%	-16.4%	16.9%	4.0%
CC(=O)Nc1nc(C)c(Oc2cccc(C(F)(F)F)c2)c(=O)[nH]1	-1.8%	0.5%	-0.6%	/	-1.2%	/
O=C(/C=C/c1cccc([N+](=O)[O-])c1)c1ccccc1	/	/	/	14.9%	/	-1.8%
CCOC(=O)c1cc2c(=O)c3cc(C)ccc3oc2nc1C	3.16µM*	2.82µM*	1.9µM*	/	?	/
COc1ccc(C(=O)O/N=C(\N)c2cccc(C)c2)cc1OC	?	?	21.3µM*	/	?	/
COc1ccc(-n2c(C)nc3c(cnn3-c3ccc(C)c(C)c3)c2=O)cc1	28.4%	26.5%	?	-22.3%	-1.1%	1.0%
CC(=O)c1cccc(NC(=O)c2cc3ccccn3n2)c1	3.98µM*	1.78µM*	3.38µM*	24.1%	18.4µM*	-12.5%
COc1cc(OC)c(NC(=O)CCn2cccn2)cc1Cl	/	/	-2.6%	/	/	/
COc1cccc(-c2csc(NC(=O)C3CC3)n2)c1	?	?	10.7µM*	24.9%	11.6µM*	0.8%
CNC(=S)N(Cc1ccc(OC)cc1)Cc1cc2cc(C)ccc2[nH]c1=O	-1.9%	-6.6%	-1.6%	8.6%	0.2%	4.3%
CN(C)/C=N/C(=S)Nc1ccc(Br)cc1F	3.98µM*	?	19µM*	28.5%	23.9%	-11.8%
COc1ccccc1NCC(=O)N/N=C(\C)c1ccc(Br)s1	-4.3%	7.7%	2.4%	7.7%	3.5%	0.5%
CC(=O)Nc1nc(-c2ccc3c(c2)OCO3)cs1	2.24µM*	3.55µM*	9.53µM*	/	16.1%	/
CC(C)Sc1nsc2nc(=O)c(/C=C3\C=Nc4ccccc43)c(N)n12	-1.6%	-1.1%	23.9µM*	0.6%	0.2%	1.4%
COC(=O)c1sc(NC(=S)NC(=O)c2ccccc2Cl)nc1C	?	?	6.75µM*	24.3%	?	-1.3%
SMILES	Rab9 promoter act	NPC1 prom act	FLuc counter	SMN2 splice up	ELG1 genotoxic	Luc counter
O=C(Nc1ccc(Cl)cc1F)c1ccccc1Br	2.24µM*	1.78µM*	10.7µM*	11.2µM*	?	-3.4%
CCCN1Cc2cccc(C(=O)Nc3ccc(CC)cc3)c2C1=O	0.5%	0.2%	2.69µM*	3.5%	-0.5%	0.4%
Cc1[nH]n(-c2ccccc2)c(=O)c1N=Nc1ccccc1C(=O)O	16.6%	17.9%	16.9µM*	/	-15.9%	/
COc1ccc(OC)c(-c2csc(NC(=O)C3=COCCO3)n2)c1	-0.1%	0.5%	10.7µM*	/	-3.8%	/
C/C(=N\NC(=O)c1cccc(N/N=C(\C)c2ccco2)c1)c1ccco1	?	16.3%	13.5µM*	-3.8%	12.1%	-6.4%
O=C(NCCc1cn2ccccc2n1)c1cc(COc2ccc3ncccc3c2)on1	-13.5%	-15.5%	?	/	-14.8%	/
Nc1cc(=O)[nH]c(SCC(=O)Nc2cc(S(=O)(=O)N3CCCCCC3)ccc2Cl)n1	/	/	/	/	-3.9%	/
O=C(O)CCC(=O)Nc1cccc(-c2nc3ccccc3o2)c1	0.1%	0.9%	10.7µM*	/	0.5%	/
CCN(CC)S(=O)(=O)c1ccc(C(=O)Oc2ccc3c(c2)OCO3)cc1	1.4%[1.84 µM]	-0.2%	-1.2%	1.5%	1.6%	-0.8%
O=C(Nc1nccs1)c1ccc(-c2ccc(Cl)cc2Cl)o1	3.16µM*	3.55µM*	0.849µM*	14.1µM*	?	-5.3%
CCOC(=O)c1ccc(NCc2nc3ccccc3[nH]2)cc1	?	?	21.3µM*	2.7%	?	-8.9%
CCOc1ccc(NC2=C(OC)C(=O)c3ccccc3C2=O)cc1	3.1%	15.1%	16.9µM*	-25.7%	0.2%	-13.3%
CCCn1c(C)nc2c(NCCN(C)C)nc(C)nc21	/	/	/	5.7%	/	-2.6%
COc1ccccc1C(=O)Nc1c(-c2ccccc2)nc2ccccn12	-4.7%[1.84 µM]	-0.1%	0.4%	/	-7.8%	/
Cc1cnc(NC(=O)C2CCCO2)s1 (stereo not given)	13.8%	-6.8%	2.1%	-3.3%	-0.6%	2.1%
Fc1ccc(NC(=S)NCc2ccccc2)cc1	-1.6%	1.0%	4.1%	/	-1.9%	/
S=C(Nc1ccc(Cl)cc1)NN1CCOCC1	-6.2%	-2.3%	1.6%	12.0%	1.7%	-1.6%
O=C1CN(S(=O)(=O)c2ccc(F)cc2)c2ccccc2N1	2.3%	-1.9%	1.6%	/	3.1%	/
O=C(/C=C/c1cccs1)Nc1nc(-c2ccccc2)cs1	17.5%	18.1%	6.75µM*	-4.1%	18.9%	2.9%
Cc1nc(-c2ccc(Cl)cc2)sc1C1(C)CC(c2cccnc2)=NO1 (stereo not given)	?	?	16.9µM*	/	?	/
Cc1cc(NC(=O)CSc2nnc3ccccn23)no1	-1.4%	-0.7%	-0.1%	7.8%	-1.1%	-2.4%
COCCNC(=O)c1ccc2c3n(nc2c1)-c1ccc(Cl)cc1CO3	3.55µM*	1.41µM*	8.49µM*	/	?	/
